PERK inhibitor – human PERK inhibition, primary cell-based screen. Q9NZJ5. CHO PERK-DD fusion, SEAP luminescence translation reporter. AID 1416. inhibition, % at 5.6 µM. 0.17% of 220,000 active;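 active means inhibition above the mean inhibition of all tested compounds plus 3 SD, set separately per screening campaign, cut at about 2.9% in these data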;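 further: PERK kinase domain activated by AP20187 dimerizer at 100 nM; 0% = DMSO with dimerizer and 100% = rapamycin at 8.4 µM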
ROMK mod – modulators of human ROMK potassium channel; 2% of 130,000 active; B-score at 10 µM; P48048; Tet-inducible ROMK, thallium flux fluorescence; actives lie on both sides;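 active means signal ratio slope over the read window, or its plate-corrected B-score, at least 3 SD from the plate mean, either direction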;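 further: B-score of the F/F0 ratio slope over 7 to 12 s after thallium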
WT yeast gro inh – growth inhibition of WT yeast, mitochondrial fusion screen. mitochondrial fusion phenotypic screen, WT strain. AID 1362. 2.1% of 190,000 active. inhibition, % at 10 µM; in the data active means inhibition above about 58%; tested in S. cerevisiae
Arbovirus anti – blocks arbovirus infection; inhibition, % at 10 µM; 0.37% of 200,000 active; arbovirus infection cell-based antiviral screen; AID 1251; in the data active means inhibition above about 30%
ROMK hit retest – confirmation of human ROMK potassium channel modulators | shares compounds with ROMK mod | ROMK thallium flux, fluorescence ratio; hits give low values | normalized thallium flux (F/F0 slope) at 10 µM | 54% of 3,000 active;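 active means Flux at 10 µM at least 3 SD below or above vehicle control mean in one or both replicates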
The depositor's hits bear a star. Rows were chosen to be rich in hits. Some 3.3% of all compounds tested hit in one or more screens of this group.

How did C=CCN1C(=O)CS/C1=N\S(=O)(=O)c1ccc(Cl)cc1 do in these assays?
PERK inhibitor: 1; WT yeast gro inh: 12; Arbovirus anti: -9

How did O=C1NN(c2cccc(Br)c2)C(=O)/C1=C/c1ccc(-c2cc([N+](=O)[O-])ccc2O)o1 do in these assays?
PERK inhibitor: 2

Results for O=C(NN=C1CCCCCC1)c1ccc(Br)o1 ?
PERK inhibitor: -1; ROMK mod: 0.45; WT yeast gro inh: 6; Arbovirus anti: 8

Results for CCOC(=O)C(CC)n1nc(C)n2c(cc3sccc32)c1=O (stereo not drawn) ?
PERK inhibitor: -2; WT yeast gro inh: 3; Arbovirus anti: 5

What do the screens show for `CN(C)CC/C=C1/c2cc(F)ccc2CSc2ccc(F)cc21`?
PERK inhibitor: 0; ROMK mod: -3.2; WT yeast gro inh: 6; Arbovirus anti: -26

What do the screens show for `O=C(Oc1coc(CSc2ncccn2)cc1=O)c1ccccc1[N+](=O)[O-]`?
PERK inhibitor: 0; ROMK mod: 0.041; WT yeast gro inh: 9; Arbovirus anti: 9; ROMK hit retest: 0.088

What do the screens show for `CCCCCn1c(=O)c(-c2nc3ccccc3[nH]2)c(O)c2ccccc21`?
PERK inhibitor: 0; ROMK mod: 0.25; WT yeast gro inh: -7; Arbovirus anti: -18

How did O=C(NC(=S)Nc1ccccc1Cl)c1csnn1 do in these assays?
PERK inhibitor: 1; WT yeast gro inh: 10; Arbovirus anti: 5

What do the screens show for `C=CCn1c(COc2ccc3c(c2)CCCC3)nnc1SCC(=O)Nc1cccc(SC)c1`?
PERK inhibitor: -1; ROMK mod: -0.22; WT yeast gro inh: 39; Arbovirus anti: -38

Results for Cc1cccc(OC(=O)Cn2c(C(F)(F)F)nc3ccccc32)c1 ?
PERK inhibitor: 1; ROMK mod: -0.74; WT yeast gro inh: 22; Arbovirus anti: 14

Results for COc1ccc(OC)c(S(=O)(=O)Nc2cccnc2)c1 ?
PERK inhibitor: 1; WT yeast gro inh: 23; Arbovirus anti: 4

What do the screens show for `COc1ccc(CN2CCSCC2)cc1C`?
PERK inhibitor: 1; ROMK mod: 3.3*; WT yeast gro inh: -11; Arbovirus anti: 6; ROMK hit retest: 0.081

How did O=C(CN(Cc1ccco1)C(=O)CNS(=O)(=O)c1ccc(Cl)cc1)NCc1ccc(F)cc1 do in these assays?
PERK inhibitor: -1

What do the screens show for `Cc1ccc(C(C)C)c(OCC(=O)Nc2ccccc2N2CCN(C)CC2)c1`?
PERK inhibitor: -1; ROMK mod: -2.9*; WT yeast gro inh: -29; Arbovirus anti: 1; ROMK hit retest: 0.066*

How did Brc1ccc(N=C/C=C/C=C/Nc2ccc(Br)cc2)cc1 do in these assays?
PERK inhibitor: 2; WT yeast gro inh: 37; Arbovirus anti: -8; ROMK hit retest: inconclusive

Results for Cc1cccc(OS(=O)(=O)NC(=O)OCC2CCCN3CCCCC23)c1 (stereo not drawn) ?
PERK inhibitor: 2; ROMK mod: 0.67; WT yeast gro inh: -15; Arbovirus anti: 4

What do the screens show for `CC1CCC(C(C)C)C(OC(=O)Cn2c(-c3ccc(F)cc3)[n+](C)c3ccccc32)C1` (stereo not drawn)?
PERK inhibitor: 0; ROMK mod: -5*; WT yeast gro inh: 23; Arbovirus anti: -45; ROMK hit retest: 0.047*

How did CC(C)CCNC(=O)C(c1ccc(O)cc1)N(C(=O)C1COc2ccccc2O1)c1cccc(O)c1 (stereo not drawn) do in these assays?
PERK inhibitor: 0; ROMK mod: -2.7*; WT yeast gro inh: 0; Arbovirus anti: -6; ROMK hit retest: 0.055*

Results for CN(C)c1ccc(/C=C(\C#N)C(=O)c2ccccc2)cc1 ?
PERK inhibitor: 2; ROMK hit retest: 0.066*

Results for CN(C)C(=O)c1sccc1Oc1ccc(F)cc1[N+](=O)[O-] ?
PERK inhibitor: 1; ROMK mod: -0.44; WT yeast gro inh: -7; Arbovirus anti: -1; ROMK hit retest: 0.08

Results for CCCCCc1ccc(-c2ccc(=O)[nH]n2)cc1 ?
PERK inhibitor: 0; ROMK mod: -0.31; WT yeast gro inh: 19; Arbovirus anti: -18; ROMK hit retest: 0.072

What do the screens show for `CCCC(=O)Nc1nc(-c2ccc(Cl)s2)cs1`?
PERK inhibitor: 1; ROMK mod: -0.38; WT yeast gro inh: 34; Arbovirus anti: 14

How did CCc1ccc2[nH]c(=O)c(CN(CC3CCCO3)C(=S)NCc3ccco3)cc2c1 (stereo not drawn) do in these assays?
PERK inhibitor: -2; ROMK mod: -1

What do the screens show for `NC(=O)NC(=O)CSc1cccc(C(F)(F)F)c1`?
PERK inhibitor: 1; WT yeast gro inh: -17; Arbovirus anti: -1

Results for CC1=NN(c2ccccc2)C(=O)/C1=C/c1cccs1 ?
PERK inhibitor: 1; ROMK mod: -3.4*; WT yeast gro inh: -4; Arbovirus anti: -1; ROMK hit retest: 0.048*

What do the screens show for `CC(=O)c1ccc(NC(=O)Cn2c3ccccc3c3nc(=O)cc(C)n32)cc1`?
PERK inhibitor: 0; ROMK hit retest: 0.086

How did CC(C(=O)Nc1nccs1)c1ccc([N+](=O)[O-])cc1 (stereo not drawn) do in these assays?
PERK inhibitor: 0; ROMK mod: 0.18; WT yeast gro inh: 7; Arbovirus anti: 1

Results for Cc1cc(C(C)(C)C)cc(C)c1Cn1c2[n+](c3ccc(C(F)(F)F)cc31)CCCCC2 ?
PERK inhibitor: 0; ROMK mod: -4.9*; WT yeast gro inh: 25; Arbovirus anti: -11; ROMK hit retest: 0.048*

How did S=C(Nc1ccc(Oc2ccccc2)cc1)N1CCN(c2ccccn2)CC1 do in these assays?
PERK inhibitor: 1; ROMK mod: 2.6*; WT yeast gro inh: 25; Arbovirus anti: -10; ROMK hit retest: 0.082

What do the screens show for `CC(C)COc1ccc(C(=O)OCCN2CCOCC2)cc1`?
PERK inhibitor: 0; ROMK mod: -0.14; WT yeast gro inh: -6; Arbovirus anti: 12

How did Cc1ccc(/C=C(\NC(=O)c2ccc(C)cc2)C(=O)NCCCn2ccnc2)cc1 do in these assays?
PERK inhibitor: 0; ROMK mod: -0.072; WT yeast gro inh: 3; Arbovirus anti: 25

What do the screens show for `O=C(Nc1ccc2c(c1)OCO2)c1cc(-c2ccncc2)nc2ccccc12`?
PERK inhibitor: 0; WT yeast gro inh: -4; Arbovirus anti: -18; ROMK hit retest: 0.068*

What do the screens show for `COC(=O)/C=C1\C(=O)N(c2nc3ccccc3s2)C(=S)N1c1ccc(F)cc1`?
PERK inhibitor: 0; ROMK mod: -2.8*; WT yeast gro inh: 21; Arbovirus anti: 2; ROMK hit retest: 0.064*

How did COC(=O)C1=C(N)OC2=C(C(=O)CC(C)(C)C2)C1c1cccnc1 (stereo not drawn) do in these assays?
PERK inhibitor: 0; ROMK mod: 4*; WT yeast gro inh: 2; Arbovirus anti: 0; ROMK hit retest: 0.072

Source: PubChem BioAssay
